Experimental data as given in PubChem BioAssay (NCI).
This is part of a sample that, as a whole, favours compounds with a hit. Of some 83,000 tested, about 20% had one in any assay.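 The test compound was applied at a single concentration to cells in 96-well plates for 48 hours, and percent growth was recorded.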 The source made the active and inactive calls. Rule for the calls: active = growth percent below 10; inactive = the rest.

Tests used:
Test in all cases: NCI-60 one-dose screen, 48 h (100 = growth as untreated, 0 = no growth, -100 = all killed)
NCI-H322M lung = settings: 10 µM
HOP-62 NSCLC = settings: 10 µM
NCI-H460 lung = settings: 10 µM
NCI-H522 lung = settings: 10 µM
A549/ATCC NSCLC = settings: 10 µM
DU-145 prostate = settings: 10 µM
MALME-3M melanoma = settings: 10 µM
SF-268 CNS = settings: 10 µM
SF-295 CNS = settings: 10 µM
SF-539 CNS = settings: 10 µM
UACC-257 melanoma = settings: 10 µM
M14 melanoma = settings: 10 µM
HCT-15 colon = settings: 10 µM
HT29 colon = settings: 10 µM
SNB-75 CNS = settings: 10 µM
PC-3 prostate = settings: 10 µM
SK-MEL-5 melanoma = settings: 10 µM
UACC-62 melanoma = settings: 10 µM
SK-MEL-2 melanoma = settings: 10 µM
HL-60(TB) leukemia = settings: 10 µM unless noted

Measured: growth

COCCOCCOCCOc1ccc(-n2cc(-c3ccc(O[C@H]4O[C@@H]5OC6(C)CC[C@H]7[C@H](C)CC[C@@H]([C@H]4C)[C@@]57OO6)cc3)nn2)cc1
inactive: NCI-H322M lung 86.1% | HOP-62 NSCLC 73.6% | NCI-H460 lung 70.6% | A549/ATCC NSCLC 60.1% | DU-145 prostate 42.6% | SF-268 CNS 59% | SF-295 CNS 40.4% | SF-539 CNS 47.6% | UACC-257 melanoma 39.7% | M14 melanoma 32% | HCT-15 colon 12.7% | HT29 colon 48.1% | SNB-75 CNS 66.5% | PC-3 prostate 28% | UACC-62 melanoma 37.3% | SK-MEL-2 melanoma 16.8% | HL-60(TB) leukemia 10.1%
active: NCI-H522 lung -21.3% | MALME-3M melanoma 8.12% | SK-MEL-5 melanoma -24.4%

CC1=C(C=O)C2=C(C)C3(CC3)[C@@](C)(O)C(=O)C2=C1
active: NCI-H460 lung 2.24% | NCI-H522 lung -76.5% | DU-145 prostate 8.41% | MALME-3M melanoma 1.71% | SF-539 CNS -47.8% | HCT-15 colon -29.3% | SK-MEL-5 melanoma -91.5% | SK-MEL-2 melanoma 8.32%
inactive: NCI-H322M lung 67.2% | HOP-62 NSCLC 37.5% | A549/ATCC NSCLC 17.8% | SF-268 CNS 36.2% | SF-295 CNS 70.5% | UACC-257 melanoma 73.8% | M14 melanoma 13.6% | HT29 colon 15.8% | SNB-75 CNS 16.5% | PC-3 prostate 26.1% | UACC-62 melanoma 49.3%

O=C(/C=C/c1ccccc1)c1nc2ccccc2n1Cc1ccc(F)cc1
active: HOP-62 NSCLC -26% | NCI-H460 lung -28.9% | NCI-H522 lung -33% | DU-145 prostate 2.92% | MALME-3M melanoma -28.3% | SF-295 CNS -11% | SF-539 CNS -89.1% | UACC-257 melanoma -1.28% | M14 melanoma -20.8% | HCT-15 colon -70.1% | HT29 colon -49.5% | SNB-75 CNS 3.39% | PC-3 prostate -33.5% | UACC-62 melanoma -39%
inactive: NCI-H322M lung 37% | A549/ATCC NSCLC 24.8% | SF-268 CNS 10.8% | SK-MEL-5 melanoma 11% | SK-MEL-2 melanoma 18.9%
